Assay [1] can be described thus: PubChem AID 1714.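 Also: raw slope of fluorescence over initial fluorescence between 10 and 20 s after thallium.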 To be noted: HEK293-KCC2 + bumetanide/ouabain, thallium flux FluoZin2; at 10 µM; stronger effect = higher value.
For assay [2], the target named is Solute carrier family 12 member 5 (Homo sapiens) (UniProt Q9H2X9). Description: retest of KCC2 transport modulation, ouabain-free – cell-based, HEK293 KCC2, thallium flux, FluoZin2, secondary assay 2, confirmation (AID 1715;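 active = thallium flux slope more than 3 SD above or below the plate's solvent-only control mean, mostly below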;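 also: raw slope with 0.1% DMSO as baseline and bumetanide as block control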). To be noted: HEK293-KCC2, thallium flux FluoZin2 fluorescence; at 10 µM; actives lie on both sides; F/F0 rise rate, 10–20 s post-thallium.
Assay [3] is described as follows: compound effects on native HEK Tl+ uptake – HEK cells, counterscreen 1, counter-screen for KCC2 modulator project, confirmation (AID 1716). To be noted: HEK293 parental cells, thallium flux FluoZin2, ouabain; at 10 µM; baseline-ratio fluorescence slope, 10–20 s after thallium.
The target in assay [4] is Solute carrier family 12 member 5 (Homo sapiens) (UniProt Q9H2X9). Description: modulation of KCC2 thallium flux in HEK cells – cell-based, ouabain, retest, confirmation (AID 1717;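 active = thallium flux slope beyond 3 SD from same-plate DMSO control mean in most replicates, usually higher, sometimes lower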;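 also: slope of initial-normalized fluorescence between seconds 10 and 20 after thallium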). To be noted: HEK293-KCC2, thallium flux FluoZin2 fluorescence, at 10 µM, bidirectional: low = inhibitor, high = activator.
Assay [5] can be described thus: native HEK Tl+ uptake effects, second counter-screen – HEK cells, counterscreen 2, counter-screen for KCC2 modulator project, confirmation (AID 1718;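 active = thallium flux slope above the same plate's solvent-control mean plus 3 SD in both duplicate wells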;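 also: run without ouabain in cells lacking the KCC2 cotransporter; slope of fluorescence scaled to its starting value between 10 and 20 s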). To be noted: HEK293 parental, thallium flux FluoZin-2 fluorescence slope; at 10 µM. A general note: Counterscreens check selectivity or assay interference.
Assay [6] has as its target Solute carrier family 12 member 5 (Homo sapiens) (UniProt Q9H2X9). Description: retest of KCC2 transport modulators without sodium – cell-based, HEK293 KCC2, thallium flux, secondary assay, confirmation (AID 1713;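 active = thallium flux slope above the same plate's solvent-only control mean plus 3 SD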). To be noted: FluoZin2 fluorescence, at 10 µM, stronger effect = higher value.
The nature of assay [7]: inhibitors of TNFa-induced NFkB p65 translocation, primary screen, imaging, HUVEC, MLSMR starter and 10KST1 sets (AID 438;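 active = inhibition above 20% together with a positive visual image hit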;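 also: compound added about 3h40 before a 20 min TNFalpha stimulation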;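 as to inhibition: signal is the nuclear over cytoplasmic p65 intensity ratio per well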). To be noted: HUVEC TNFa-induced p65 nuclear translocation; cell count: measured here: nuclei count (cytotoxicity indicator), at 2.08 µM; inhibition: at 2 µM, stronger effect = higher value, 0% TNFa-plus-vehicle, 100% no-TNFa wells.
A short description of assay [8]: reduction of polyQ htt aggregates in cells – imaging, exon1htt(103Q)mCFP cells, high-content imaging, primary screen (AID 483;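 active = visual image review flags a hit and inhibition of aggregation exceeds 20%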;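 also: compound exposure lasted 3 days before fixation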;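 as to nuclei count: percent of the per-plate median nuclei count of sample wells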). To be noted: exon1htt(103Q)mCFP cell line, aggregate imaging, at 2 µM; inhibition of aggregation: stronger effect = higher value; nuclei count: measured here: cell count, toxicity.
Assay [9] is described as follows: endothelial E-selectin expression blockers – imaging, HUVEC, immunofluorescence, MLSMR starter and 10KST1 sets, primary screen (AID 487;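 active = visually confirmed hit in the image check and inhibition above 20%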;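 as to inhibition: signal is fraction of cell area covered by stained E-selectin grains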;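 as to nuclei count: 100% = median nuclei count of all wells on the same plate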). To be noted: HUVEC TNFalpha-induced E-selectin immunofluorescence imaging, at 2 µM; inhibition: stronger effect = higher value; nuclei count: measured here: cell number, toxicity.
Assay [10] is described as follows: Primary imaging screen for DUSP6 inhibitors that restore phospho-Erk in transfected HeLa cells, chemical complementation (AID 609;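 active = compounds giving at least 50% inhibition in the cell-based MKP-3 phosphatase rescue imaging test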;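 as to inhibition: phospho-Erk level distribution per well compared with pooled transfected vehicle control wells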). To be noted: HeLa MKP-3 transfected, phospho-Erk imaging KS statistic, at 10 µM, cells stimulated with TPA for 15 min.
The target of assay [11] is Dual specificity protein phosphatase 6 (Homo sapiens) (UniProt Q16828). The assay is described as above. To be noted: HeLa MKP-3 transfected, phospho-Erk imaging KS statistic; at 10 µM; stronger effect = higher value; cells stimulated with TPA for 15 min.
Assay [12] concerns the target Voltage-gated potassium channel subunit beta-2 (Rattus norvegicus) (UniProt P62483). Description: inhibitors of rat Kvbeta2 reductase activity – biochemical, NADPH fluorescence, primary screen (AID 622;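 active = fluorescence slope higher than the sample average by over 3 SD, cut at about -0.22 in these data, passing the limit was not always enough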;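 also: slope of raw intensity against log time taken from 70 to 1610 s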). To be noted: recombinant KvBeta, 4-cyanobenzaldehyde reduction, at 10 µM, stronger effect = higher value.
The target is the same in assay [13]. Description: enhancers of rat Kvbeta2 NADPH turnover – biochemical, NADPH fluorescence, primary screen (AID 623;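 active = NADPH fluorescence slope more negative than the mean of all samples by about 3 SD, 99.7% confidence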;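 also: fluorescence intensity change per second fitted from 20 to 320 s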). To be noted: Recombinant KvBeta, NADPH fluorescence decrease slope, 10 min; at 10 µM; stronger effect = lower value.
For assay [14], the target named is Alpha-2C adrenergic receptor (Homo sapiens) (UniProt P18825). Description: compounds altering alpha2C-coupled GIRK flux – cell-based, HEK293 alpha2C/GIRK1/2, thallium flux, primary screen (AID 624;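 active = fluorescence slope after compound addition differing from the mean of all screened samples at 99.7% confidence, in either direction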;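 also: slope of fluorescence ratio to pre-addition baseline per second over 15 to 24 s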). To be noted: thallium flux BTC fluorescence, at 10 µM, actives lie on both sides.
Assay [15] in a line: loss of swimming-algae plug formation – whole organism, Chlamydomonas reinhardtii, WT vs cilia-less mutant, absorbance, 96-well, primary screen (AID 463189;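 active = inhibition at or above 50% relative to wild type and mutant plate controls; inactive = inhibition below 50%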;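 also: 0% = wild type cc124 cells in DMSO and 100% = ciliumless bld1 mutant cells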). To be noted: Chlamydomonas reinhardtii gravitaxis, OD600 absorbance, 2 days; at 10 µM; stronger effect = higher value.
Assay [16] in a line: blockers of RIG-like receptor reporter activation – cell-based, Sendai virus stimulus, luciferase, 10K MLSCN set, TLR/RLR signaling modifier project, primary screen (AID 602276;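 active = inhibition at or above 50% at 10 µM; inactive = inhibition below 50%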;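 also: firefly luciferase from ISG56 promoter only with Renilla not read in this screen; 0% = Sendai virus plus DMSO and 100% = medium plus DMSO without virus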). To be noted: HEK293 RL24 IRF3 luciferase reporter, at 10 µM, stronger effect = higher value. On the technique in general: A reporter such as luciferase makes a cellular process visible.
A short description of assay [17]: TLR3 IRF3 reporter activation blockers – cell-based, poly I:C stimulus, luciferase, 10K MLSCN set, primary screen (AID 602277;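 active = inhibition of the reporter signal at or above 50%; inactive = inhibition below 50%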). To be noted: HEK293-TLR3 RL24 IRF3 luciferase reporter, at 10 µM, stronger effect = higher value.
Where [18] appears, read: measured here: cell density z-score.
Setting [19] is: measured here: nuclear c-Myc green intensity z-score.
Setting [20] is: measured here: nuclear pErk red intensity z-score, stronger effect = higher value.

Values joined by “and” are separate entries in the source; they are usually repeats but may differ in a detail not shown here. Equal values may be shown once. This is one part of the list. Results filed as inconclusive are left out. Active and inactive are the calls of the source.

Sequence of Solute carrier family 12 member 5 (Homo sapiens) (Q9H2X9 whole entry, looked up): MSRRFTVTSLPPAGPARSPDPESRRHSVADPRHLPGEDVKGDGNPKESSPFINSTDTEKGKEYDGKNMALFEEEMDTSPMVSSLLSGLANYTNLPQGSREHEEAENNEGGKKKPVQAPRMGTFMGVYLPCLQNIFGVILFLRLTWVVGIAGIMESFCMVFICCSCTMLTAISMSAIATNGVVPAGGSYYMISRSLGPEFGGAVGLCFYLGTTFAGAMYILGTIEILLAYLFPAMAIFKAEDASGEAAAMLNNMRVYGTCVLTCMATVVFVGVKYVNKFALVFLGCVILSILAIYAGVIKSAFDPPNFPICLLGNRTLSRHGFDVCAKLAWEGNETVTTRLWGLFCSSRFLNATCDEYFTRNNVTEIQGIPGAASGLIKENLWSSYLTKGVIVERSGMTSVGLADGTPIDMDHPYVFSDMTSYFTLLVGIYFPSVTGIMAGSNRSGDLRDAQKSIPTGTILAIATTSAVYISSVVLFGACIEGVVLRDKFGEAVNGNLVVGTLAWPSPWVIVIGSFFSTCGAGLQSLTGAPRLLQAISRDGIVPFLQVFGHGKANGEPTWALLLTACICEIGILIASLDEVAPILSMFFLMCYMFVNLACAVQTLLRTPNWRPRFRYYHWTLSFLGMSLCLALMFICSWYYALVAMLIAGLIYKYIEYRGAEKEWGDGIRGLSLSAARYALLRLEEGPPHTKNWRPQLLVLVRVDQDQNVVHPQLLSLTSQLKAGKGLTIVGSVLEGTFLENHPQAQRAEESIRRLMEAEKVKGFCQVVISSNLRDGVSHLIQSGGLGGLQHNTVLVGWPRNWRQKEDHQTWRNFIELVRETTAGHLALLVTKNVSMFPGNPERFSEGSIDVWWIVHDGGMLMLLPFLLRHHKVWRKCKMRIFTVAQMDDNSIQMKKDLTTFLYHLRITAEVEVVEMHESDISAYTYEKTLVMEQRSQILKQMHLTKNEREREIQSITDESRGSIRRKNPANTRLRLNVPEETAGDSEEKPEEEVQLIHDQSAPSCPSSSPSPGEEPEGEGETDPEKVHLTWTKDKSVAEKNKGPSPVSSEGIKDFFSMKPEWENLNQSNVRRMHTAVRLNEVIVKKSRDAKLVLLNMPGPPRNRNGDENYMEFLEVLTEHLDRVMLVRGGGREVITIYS
Sequence of Voltage-gated potassium channel subunit beta-2 (Rattus norvegicus) (P62483 whole entry, looked up): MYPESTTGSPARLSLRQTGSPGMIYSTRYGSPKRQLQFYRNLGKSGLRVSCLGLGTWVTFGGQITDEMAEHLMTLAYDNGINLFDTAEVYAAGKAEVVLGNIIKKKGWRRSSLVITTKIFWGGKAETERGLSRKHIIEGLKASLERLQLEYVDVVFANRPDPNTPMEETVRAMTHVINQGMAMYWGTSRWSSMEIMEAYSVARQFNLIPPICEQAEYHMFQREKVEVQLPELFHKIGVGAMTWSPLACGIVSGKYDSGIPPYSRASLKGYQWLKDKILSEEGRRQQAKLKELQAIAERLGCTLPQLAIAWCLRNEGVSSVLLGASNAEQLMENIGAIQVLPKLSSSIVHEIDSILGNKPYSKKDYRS
Sequence of Alpha-2C adrenergic receptor (Homo sapiens) (P18825 whole entry, looked up): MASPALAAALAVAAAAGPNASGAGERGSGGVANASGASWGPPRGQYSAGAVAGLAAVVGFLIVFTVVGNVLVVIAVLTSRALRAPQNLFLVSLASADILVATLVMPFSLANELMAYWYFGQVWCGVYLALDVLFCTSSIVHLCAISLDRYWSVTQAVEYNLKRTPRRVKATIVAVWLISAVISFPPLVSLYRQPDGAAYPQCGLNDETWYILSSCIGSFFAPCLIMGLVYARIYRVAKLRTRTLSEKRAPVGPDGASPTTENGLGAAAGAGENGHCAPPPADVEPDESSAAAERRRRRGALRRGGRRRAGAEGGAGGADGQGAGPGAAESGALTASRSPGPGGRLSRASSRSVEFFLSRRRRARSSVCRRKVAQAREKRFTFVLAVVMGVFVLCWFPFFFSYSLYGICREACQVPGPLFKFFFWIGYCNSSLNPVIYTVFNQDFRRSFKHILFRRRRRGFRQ
Sequence of Dual specificity protein phosphatase 6 (Homo sapiens) (Q16828 whole entry, looked up): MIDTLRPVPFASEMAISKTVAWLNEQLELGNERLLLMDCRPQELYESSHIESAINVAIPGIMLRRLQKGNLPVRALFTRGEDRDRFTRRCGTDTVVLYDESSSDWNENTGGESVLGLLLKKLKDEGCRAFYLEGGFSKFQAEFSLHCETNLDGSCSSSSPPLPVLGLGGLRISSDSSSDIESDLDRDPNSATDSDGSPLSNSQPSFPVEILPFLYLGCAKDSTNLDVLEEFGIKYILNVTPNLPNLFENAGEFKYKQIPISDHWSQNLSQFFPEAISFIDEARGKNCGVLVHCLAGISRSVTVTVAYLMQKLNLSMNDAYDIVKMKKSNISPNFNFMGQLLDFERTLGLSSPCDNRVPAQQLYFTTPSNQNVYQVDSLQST

As for `Cc1ccc(C(=O)NC(=S)Nc2ccccc2C)cc1`, the normalized thallium flux in [1] is 0.0441 (active); in assay [2] it was 0.0421 (active). Besides, the thallium flux rate (normalised fluorescence) in assay [3] was 0.0432 (active). Besides, the raw Tl+ flux slope (below DMSO = inhibition, above = activation) in assay [4] is 0.0453 (active). In [5], the thallium flux slope is 0.0284 (active).

Consider `CC(C)CNC(=S)NC(=O)c1ccc(Cl)cc1`, for which the values for the normalized thallium flux in assay [1] and in assay [2] were 0.0714 (active) and 0.0638 (active), respectively. Further, the thallium flux rate (normalised fluorescence) in assay [3] is 0.0685 (active). Also, in assay [4], the raw Tl+ flux slope (below DMSO = inhibition, above = activation) is 0.0663 (active). Further, the thallium flux slope in assay [5] is 0.0594 (active).

For the compound `O=C(O)CS/C(=C\c1ccc(F)cc1)c1nc2ccccc2s1`, in assay [6], the normalised thallium flux (F/F0 slope) is 0.0153 (inactive). For the same compound, in assay [3], the thallium flux rate (normalised fluorescence) was 0.00592 (active). In addition, in assay [4], the raw Tl+ flux slope (below DMSO = inhibition, above = activation) was 0.011 (active).

The term inhibition denotes the change of the read-out against control, counted positive when it falls. On to `c1ccc2[nH]c(-c3cscn3)nc2c1`, for which the cell count in [7] was found to be 587. In addition, the inhibition is 2.5% (inactive) in assay [7]; -51.2% (inactive) in [9]; 1.38% (inactive) in assay [11]; 45% (inactive) in assay [15]; -40.2% (inactive) in [16]; -133% (inactive) in [17]. Further, the inhibition of aggregation in [8] was -29.1% (inactive). For the same compound, the nuclei count was 99.7% in [8] and 111% in assay [9]. The z-score was -1.12 in assay [10] (setting [18]), -0.0303 in assay [10] (setting [19]) and -0.292 in assay [10] (setting [20]). The fluorescence slope in [12] was -0.491 (inactive). Moreover, the NADPH fluorescence slope in assay [13] was -6.5e-05 (inactive). Also, in [14], the slope was 0.00525 (inactive).

On to `Cc1[nH]n(-c2ccccc2)c(=O)c1N=Nc1ccccc1C(=O)N1CCCCC1`, for which the figures for the normalized thallium flux in assay [1] and in assay [2] were 0.0338 (active) and 0.03 (inactive), respectively. Further, the thallium flux rate (normalised fluorescence) in assay [3] was 0.0142 (active). For the same compound, the raw Tl+ flux slope (below DMSO = inhibition, above = activation) in assay [4] was 0.0253 (active).

With `O=C(CSc1cccc2cccnc12)N/N=C/c1cccnc1`, the normalized thallium flux in assay [1] is 0.0504 (active); in assay [2], 0.0285 (inactive). The thallium flux rate (normalised fluorescence) in assay [3] is 0.0251 (active). The raw Tl+ flux slope (below DMSO = inhibition, above = activation) in [4] is 0.0449 (active). Moreover, the thallium flux slope in assay [5] is 0.0116 (active).

For the compound `NC(N)=NC(=O)c1nc(Cl)c(N)nc1N`, the cell count in assay [7] was 517. Also, the inhibition in [7] is -4.2% (inactive); in [9] it was -76.7% (inactive); in assay [11], 30.1% (inactive); in assay [15], 4.19% (inactive) and 21.2% (inactive); in assay [16], 15.9% (inactive); in assay [17], 42% (inactive). The inhibition of aggregation in [8] was -1.5% (inactive). Further, the nuclei count was 103% in assay [8] and 114% in [9]. Besides, the z-score in assay [10] (setting [18]) is 2.22; in assay [10] (setting [19]) it was -1.45; in assay [10] (setting [20]) it was -1.51. The fluorescence slope in assay [12] was -0.443 (inactive). The NADPH fluorescence slope in [13] is -7.2e-05 (inactive). Besides, in assay [14], the slope was 0.00564 (inactive).

Regarding `CCOc1ccc(C2/C(=C(/O)c3ccc(OC)cc3)C(=O)C(=O)N2c2cc(C)on2)cc1OC` (stereo not given), the cell count in assay [7] was 314. For the same compound, the inhibition in assay [7] is -5.2% (inactive); in [9], -84.6% (inactive); in [11], -5.26% (inactive); in assay [15] it was -9.21% (inactive); in assay [16] it was -8.23% (inactive); in assay [17] it was -11.7% (inactive). In addition, the inhibition of aggregation in assay [8] was 2.5% (inactive). The results for the nuclei count in [8] and in [9] were 87.7% and 122%, respectively. The values for the z-score in [10] (setting [18]), in assay [10] (setting [19]) and in [10] (setting [20]) were 0.762, 0.679 and -1.01, respectively. Besides, in assay [12], the fluorescence slope is -0.434 (inactive). Moreover, the NADPH fluorescence slope in [13] was -0.000115 (inactive). Moreover, the slope in [14] is 0.00335 (inactive).

For the origin of these results see PubChem BioAssay.
